{"source": "the supplement of paper PMC8728848", "assay_in_all_cases": "glycan array binding signal (z-score within array); higher = stronger binding", "settings_in_all_cases": "glycan notation: IUPAC condensed, linker removed", "key": {"Fuc(a1-2)Gal(b1-4)GlcNAc": {"target": "Fuc(a1-2)Gal(b1-4)GlcNAc", "procedure,_shortened": "(§1)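 The binding signal is a Z-score computed within each array. Data were drawn from 3228 arrays in the Consortium for Functional Glycomics database, restricted to those with a known protein sequence. Scores were averaged over arrays of the same protein sequence at different concentrations or buffers, and over linkers, and negative values can be taken as non-binding.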"}, "[1]": {"target": "Fuc(a1-2)Gal(b1-4)GlcNAc(b1-3)Gal(b1-4)GlcNAc(b1-3)Gal(b1-4)GlcNAc", "procedure,_shortened": "as §1"}, "Fuc(a1-2)Gal6S(b1-4)Glc": {"target": "Fuc(a1-2)Gal6S(b1-4)Glc", "procedure,_shortened": "as §1"}, "Fuc(a1-2)GlcNAc": {"target": "Fuc(a1-2)GlcNAc", "procedure,_shortened": "as §1"}, "[2]": {"target": "Fuc(a1-2)[GalNAc(a1-3)]Gal(b1-4)GlcNAc(b1-2)Man(a1-3)[Fuc(a1-2)[GalNAc(a1-3)]Gal(b1-4)GlcNAc(b1-2)Man(a1-6)]Man(b1-4)GlcNAc(b1-4)GlcNAc", "procedure,_shortened": "as §1"}, "[3]": {"target": "Fuc(a1-2)[GalNAc(a1-3)]Gal(b1-4)GlcNAc(b1-3)Gal(b1-4)GlcNAc", "procedure,_shortened": "as §1"}, "[4]": {"target": "Fuc(a1-3)[Gal(b1-4)]GlcNAc", "procedure,_shortened": "as §1"}, "[5]": {"target": "Fuc(a1-3)[Gal(b1-4)]GlcNAc(b1-2)Man(a1-3)[Fuc(a1-3)[Gal(b1-4)]GlcNAc(b1-2)Man(a1-6)]Man(b1-4)GlcNAc(b1-4)[Fuc(a1-6)]GlcNAc", "procedure,_shortened": "as §1"}, "[6]": {"target": "Fuc(a1-3)[GalNAc(b1-4)]GlcNAc", "procedure,_shortened": "as §1"}, "Gal(a1-3)Gal(b1-3)GlcNAc": {"target": "Gal(a1-3)Gal(b1-3)GlcNAc", "procedure,_shortened": "as §1"}, "Gal(b1-3)GlcNAc": {"target": "Gal(b1-3)GlcNAc", "procedure,_shortened": "as §1"}, "[7]": {"target": "Gal(b1-3)GlcNAc(b1-3)Gal(b1-4)GlcNAc(b1-6)[Gal(b1-3)GlcNAc(b1-3)]Gal(b1-4)Glc", "procedure,_shortened": "as §1"}, "[8]": {"target": "Gal(b1-3)GlcNAc(b1-6)Gal(b1-4)GlcNAc", "procedure,_shortened": "as §1"}, "[9]": {"target": "Gal(b1-3)[Fuc(a1-4)]GlcNAc(b1-3)Gal(b1-4)[Fuc(a1-3)]GlcNAc", "procedure,_shortened": "as §1"}, "[10]": {"target": "Gal(b1-4)GlcNAc(b1-2)Man(a1-3)[Man(a1-6)]Man(b1-4)GlcNAc(b1-4)GlcNAc", "procedure,_shortened": "as §1"}, "[11]": {"target": "Gal(b1-4)GlcNAc(b1-2)Man(a1-6)Man(b1-4)GlcNAc(b1-4)GlcNAc", "procedure,_shortened": "as §1"}, "[12]": {"target": "Gal(b1-4)GlcNAc(b1-2)[Gal(b1-4)GlcNAc(b1-4)]Man(a1-3)[Gal(b1-4)GlcNAc(b1-2)Man(a1-6)]Man(b1-4)GlcNAc(b1-4)GlcNAc", "procedure,_shortened": "as §1"}, "[13]": {"target": "Gal(b1-4)GlcNAc(b1-2)[Gal(b1-4)GlcNAc(b1-4)]Man(a1-3)[GlcNAc(b1-4)][Gal(b1-4)GlcNAc(b1-2)[Gal(b1-4)GlcNAc(b1-6)]Man(a1-6)]Man(b1-4)GlcNAc(b1-4)GlcNAc", "procedure,_shortened": "as §1"}, "Gal3S(b1-3)GlcNAc": {"target": "Gal3S(b1-3)GlcNAc", "procedure,_shortened": "as §1"}, "[14]": {"target": "GlcNAc(a1-4)Gal(b1-4)GalNAc", "procedure,_shortened": "as §1"}, "[15]": {"target": "GlcNAc(b1-3)[GlcNAc(b1-6)]GlcNAc(b1-4)GlcNAc", "procedure,_shortened": "as §1"}, "[16]": {"target": "Man(a1-2)Man(a1-2)Man(a1-6)[Man(a1-3)]Man", "procedure,_shortened": "as §1"}, "[17]": {"target": "Man(a1-2)Man(a1-3)[Man(a1-2)Man(a1-6)]Man", "procedure,_shortened": "as §1"}, "[18]": {"target": "Man(a1-2)Man(a1-3)[Man(a1-2)Man(a1-6)]Man(a1-6)[Man(a1-2)Man(a1-2)Man(a1-3)]Man", "procedure,_shortened": "as §1"}, "[19]": {"target": "Man(a1-2)Man(a1-6)[Man(a1-3)]Man(a1-6)[Man(a1-2)Man(a1-2)Man(a1-3)]Man", "procedure,_shortened": "as §1"}, "[20]": {"target": "Man(a1-2)Man(a1-6)[Man(a1-3)]Man(a1-6)[Man(a1-2)Man(a1-2)Man(a1-3)]Man(b1-4)GlcNAc(b1-4)GlcNAc", "procedure,_shortened": "as §1"}, "Man(a1-3)[Man(a1-6)]Man": {"target": "Man(a1-3)[Man(a1-6)]Man", "procedure,_shortened": "as §1"}, "[21]": {"target": "Man(a1-3)[Man(a1-6)]Man(a1-6)[Man(a1-2)Man(a1-3)]Man(b1-4)GlcNAc(b1-4)GlcNAc", "procedure,_shortened": "as §1"}, "[22]": {"target": "Man(a1-3)[Man(a1-6)]Man(a1-6)[Man(a1-3)]Man(b1-4)GlcNAc(b1-4)GlcNAc", "procedure,_shortened": "as §1"}, "[23]": {"target": "Man(a1-3)[Man(a1-6)]Man(b1-4)GlcNAc(b1-4)GlcNAc", "procedure,_shortened": "as §1"}, "[24]": {"target": "Neu5Ac(a2-3)Gal(b1-3)GlcNAc(b1-3)Gal(b1-4)GlcNAc", "procedure,_shortened": "as §1"}, "[25]": {"target": "Neu5Ac(a2-3)Gal(b1-3)[Neu5Ac(a2-6)]GalNAc", "procedure,_shortened": "as §1"}, "[26]": {"target": "Neu5Ac(a2-3)Gal(b1-4)GlcNAc(b1-3)Gal", "procedure,_shortened": "as §1"}, "[27]": {"target": "Neu5Ac(a2-3)[GalNAc(b1-4)]Gal(b1-4)Glc", "procedure,_shortened": "as §1"}, "[28]": {"target": "Neu5Ac(a2-8)Neu5Ac(a2-8)Neu5Ac(a2-3)Gal(b1-4)Glc", "procedure,_shortened": "as §1"}, "Neu5Gc(a2-6)GalNAc": {"target": "Neu5Gc(a2-6)GalNAc", "procedure,_shortened": "as §1"}}, "note": "The full list was thinned out, with the strongest signals kept by preference.", "data": [{"binder": "BC2L-A (Burkholderia cenocepacia), Q1BKJ8_BURCA (protein) ADSQTSSNRAGEFSIPPNTDFRAIFFANAAEQQHIKLFIGDSQEPAAYHKLTTRDGPREATLNSGNGKIRFEVSVNGKPSATDARLAPINGKKSDGSPFTVNFGIVVSEDGHDSDYNDGIVVLQWPIG", "values": [{"measurement": "glycan array binding signal (z-score)", "setting": "Fuc(a1-2)Gal(b1-4)GlcNAc", "value": 0.167}, {"measurement": "glycan array binding signal (z-score)", "setting": "[1]", "value": 0.018}, {"measurement": "glycan array binding signal (z-score)", "setting": "Fuc(a1-2)Gal6S(b1-4)Glc", "value": -0.176}, {"measurement": "glycan array binding signal (z-score)", "setting": "Fuc(a1-2)GlcNAc", "value": -0.178}, {"measurement": "glycan array binding signal (z-score)", "setting": "[2]", "value": -0.165}, {"measurement": "glycan array binding signal (z-score)", "setting": "[3]", "value": -0.296}, {"measurement": "glycan array binding signal (z-score)", "setting": "[4]", "value": -0.285}, {"measurement": "glycan array binding signal (z-score)", "setting": "[5]", "value": -0.217}, {"measurement": "glycan array binding signal (z-score)", "setting": "[6]", "value": -0.263}, {"measurement": "glycan array binding signal (z-score)", "setting": "Gal(a1-3)Gal(b1-3)GlcNAc", "value": -0.284}, {"measurement": "glycan array binding signal (z-score)", "setting": "Gal(b1-3)GlcNAc", "value": -0.29}, {"measurement": "glycan array binding signal (z-score)", "setting": "[7]", "value": -0.22}, {"measurement": "glycan array binding signal (z-score)", "setting": "[8]", "value": -0.219}, {"measurement": "glycan array binding signal (z-score)", "setting": "[9]", "value": -0.086}, {"measurement": "glycan array binding signal (z-score)", "setting": "[10]", "value": 2.13}, {"measurement": "glycan array binding signal (z-score)", "setting": "[11]", "value": -0.182}, {"measurement": "glycan array binding signal (z-score)", "setting": "[12]", "value": -0.144}, {"measurement": "glycan array binding signal (z-score)", "setting": "[13]", "value": -0.22}, {"measurement": "glycan array binding signal (z-score)", "setting": "Gal3S(b1-3)GlcNAc", "value": 0.002}, {"measurement": "glycan array binding signal (z-score)", "setting": "[14]", "value": -0.296}, {"measurement": "glycan array binding signal (z-score)", "setting": "[15]", "value": -0.249}, {"measurement": "glycan array binding signal (z-score)", "setting": "[16]", "value": 4.07}, {"measurement": "glycan array binding signal (z-score)", "setting": "[17]", "value": 2.25}, {"measurement": "glycan array binding signal (z-score)", "setting": "[18]", "value": 4.82}, {"measurement": "glycan array binding signal (z-score)", "setting": "[19]", "value": 4.09}, {"measurement": "glycan array binding signal (z-score)", "setting": "[20]", "value": 5.06}, {"measurement": "glycan array binding signal (z-score)", "setting": "Man(a1-3)[Man(a1-6)]Man", "value": 5.28}, {"measurement": "glycan array binding signal (z-score)", "setting": "[21]", "value": 5.49}, {"measurement": "glycan array binding signal (z-score)", "setting": "[22]", "value": 4.38}, {"measurement": "glycan array binding signal (z-score)", "setting": "[23]", "value": 4.23}, {"measurement": "glycan array binding signal (z-score)", "setting": "[24]", "value": -0.218}, {"measurement": "glycan array binding signal (z-score)", "setting": "[25]", "value": -0.083}, {"measurement": "glycan array binding signal (z-score)", "setting": "[26]", "value": -0.214}, {"measurement": "glycan array binding signal (z-score)", "setting": "[27]", "value": -0.295}, {"measurement": "glycan array binding signal (z-score)", "setting": "[28]", "value": -0.253}, {"measurement": "glycan array binding signal (z-score)", "setting": "Neu5Gc(a2-6)GalNAc", "value": -0.29}]}]}
